Reference: PubChem BioAssay (NCI)
The panel holds about 83,000 compounds, 20% with a hit somewhere; the sample as a whole holds those more often.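 Testing used 96-well plates and a 48-hour single-concentration exposure. Example: -40 means 40% of the starting cells died.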 Unmarked numbers belong to inactive results. Activity calls are given as the source filed them. How the source made its calls: active means growth percent below 10; inactive means the rest.

Columns and labels:
Assay in all cases: NCI-60 one-dose screen, 48 h (100 = growth as untreated, 0 = no growth, -100 = all killed)
Settings in all cases: 10 µM unless noted
[1] = system: T-47D breast
[2] = system: BT-549 breast
[3] = system: MDA-MB-435 melanoma
[4] = system: SW-620 colon
[5] = system: MCF7 breast
[6] = system: HCT-116 colon
[7] = system: HCC-2998 colon
[8] = system: KM12 colon

## CC(C)=CCCC(C)c1ccc(C)c2c1OCN(CCCCCO)C2 (configuration not stated)
[1]
  growth: 88.1%
[2]
  growth: 72.1%
[3]
  growth: 97.1%
[4]
  growth: 94.9%
[5]
  growth: 88.7%
[6]
  growth: 68.6%
[7]
  growth: 73.5%
[8]
  growth: 104%

## C=C(C)[C@@H]1CC[C@]2(C(=O)O)CC[C@]3(C)[C@H](CC[C@@H]4[C@@]5(C)CCC(NC(=O)c6cccc(OC(C)=O)c6OC(C)=O)C(C)(C)[C@@H]5CC[C@]43C)[C@@H]12 (some centres not stated)
[1]
  growth: 20.9%
[2]
  growth: 16.5%
[3]
  growth: -56.4% (active)
[4]
  growth: 2.79% (active)
[5]
  growth: 4.17% (active)
[6]
  growth: -38.6% (active)
[7]
  growth: 12%
[8]
  growth: 12.1%

## Nc1ncnc2c1c(-c1cccc(Cl)c1)nn2CC(=O)N1CCOCC1
[1]
  growth: 105%
[2]
  growth: 97.2%
[3]
  growth: 104%
[4]
  growth: 106%
[5]
  growth: 94.9%
[6]
  growth: 101%
[7]
  growth: 110%
[8]
  growth: 102%

## N#Cc1c(-c2ccccc2)cc(-c2ccccc2)n(CCCC(=O)Nc2ccccc2N)c1=O
[1]
  growth: 64.1%
[2]
  growth: 55.4%
[3]
  growth: -15.6% (active)
[4]
  growth: 35%
[5]
  growth: 36%
[6]
  growth: 45%
[7]
  growth: 85.7%
[8]
  growth: 42.3%

## CCSC(SCC)c1ccc(Cl)cc1
[1]
  growth: 101%
[2]
  growth: 112%
[3]
  growth: 97.4%
[4]
  growth: 99.3%
[5]
  growth: 104%
[6]
  growth: 108%
[7]
  growth: 92.3%
[8]
  growth: 114%

## O=C1c2c(c3c4ccccc4[nH]c3c3ccc4ccccc4c23)C(=O)N1CCN1CCOCC1
[1]
  growth: 18.6%
[2]
  growth: 69.8%
[3]
  growth: 58.6%
[4]
  growth: 36.1%
[5]
  growth: 16.4%
[6]
  growth: 23.4%
[7]
  growth: 80%
[8]
  growth: 36.4%

## C1CN(SSN2CCOCC2)CCO1
[1]
  growth: -24.8% [100 µM] (active)
[2]
  growth: -90% [100 µM] (active)
[3]
  growth: 0.278% [100 µM] (active)
[4]
  growth: -56.4% [100 µM] (active)
[5]
  growth: 22.1% [100 µM]
[6]
  growth: -75.5% [100 µM] (active)
[7]
  growth: 90.7% [100 µM]
[8]
  growth: 2.07% [100 µM] (active)

## CC(=O)O[C@H]1CC2CCC3C(CC[C@@]4(C)C3C[C@H]([N+]3(C)CCCCC3)[C@@H]4OC(C)=O)[C@@]2(C)C[C@@H]1N1CCCCC1 (some centres not stated)
[1]
  growth: 109%
[2]
  growth: 108%
[3]
  growth: 99.5%
[4]
  growth: 106%
[5]
  growth: 111%
[6]
  growth: 101%
[7]
  growth: 111%
[8]
  growth: 108%

## CCOC(=O)c1c(NC(=O)c2cccc(C(F)(F)F)c2)sc2c(CN(C)C)c(O)ccc12
[1]
  growth: 70.3%
[2]
  growth: 96.3%
[3]
  growth: -22.6% (active)
[4]
  growth: -6.39% (active)
[5]
  growth: 26.3%
[6]
  growth: 33.7%
[7]
  growth: -64.2% (active)
[8]
  growth: 79.4%

## CC(O)(c1ccccc1)C(c1ccccc1)C1CCCCN1 (configuration not stated)
[1]
  growth: 94.2%
[2]
  growth: 35.6%
[3]
  growth: 99.1%
[4]
  growth: 103%
[5]
  growth: 110%
[6]
  growth: 97.3%
[7]
  growth: 107%
[8]
  growth: 104%

## CCN1C(=S)N(c2ccccc2)C2NC(=S)N(/N=C/C=C/c3ccccc3OC)C21 (configuration not stated)
[1]
  growth: 66.7%
[2]
  growth: 9.74% (active)
[3]
  growth: -31% (active)
[4]
  growth: 18.3%
[5]
  growth: 16.7%
[6]
  growth: 10.5%
[7]
  growth: 17.2%
[8]
  growth: 7.72% (active)

## CCOc1ccccc1Cn1ccnc1CCc1c(Cl)c(O)cc(O)c1C(=O)OC
[1]
  growth: 92.4%
[2]
  growth: 98.8%
[3]
  growth: 110%
[4]
  growth: 104%
[5]
  growth: 91.7%
[6]
  growth: 89.3%
[7]
  growth: 97.8%
[8]
  growth: 98.4%

## O=C(O)CCN1C(=O)/C(=C/C(Cl)=C/c2ccccc2)SC1=S
[1]
  growth: 28.8%
[2]
  growth: 16.9%
[3]
  growth: -63.4% (active)
[4]
  growth: 7.78% (active)
[5]
  growth: 15.7%
[6]
  growth: -19% (active)
[7]
  growth: 4.75% (active)
[8]
  growth: 15.3%

## CCOc1ccc(NC(=O)CSc2oc(-c3ccccc3)nc2S(=O)(=O)c2ccc(C)cc2)cc1
[1]
  growth: 57.4%
[2]
  growth: 94%
[3]
  growth: 87.4%
[4]
  growth: 74.3%
[5]
  growth: 61.9%
[6]
  growth: 23.8%
[7]
  growth: 82.6%
[8]
  growth: 65.4%

## COc1ccc(OC)c(Nc2nnc(-c3ccc(O)c(OC)c3)o2)c1
[1]
  growth: 43.9%
[2]
  growth: 79.4%
[3]
  growth: 85%
[4]
  growth: 78.6%
[5]
  growth: 77.7%
[6]
  growth: 63.8%
[7]
  growth: 90.6%
[8]
  growth: 20.4%

## CN(C)CC(C)(C)C(=O)/C=C/c1ccccc1
[1]
  growth: -30.8% [25 µM] (active)
[2]
  growth: -65% [25 µM] (active)
[3]
  growth: -35.9% [25 µM] (active)
[4]
  growth: -59.1% [25 µM] (active)
[5]
  growth: -13.6% [25 µM] (active)
[6]
  growth: -87.1% [25 µM] (active)
[7]
  growth: -75.7% [25 µM] (active)
[8]
  growth: -22.8% [25 µM] (active)

## Nc1c(C(=O)Nc2ccccc2F)sc2nc3c(cc12)CCCC3
[1]
  growth: 41.9%
[2]
  growth: 56.8%
[3]
  growth: -7.54% (active)
[4]
  growth: 25.3%
[5]
  growth: 18%
[6]
  growth: 23.7%
[7]
  growth: 57.7%
[8]
  growth: 27.6%

## CCCCCCCCCc1ccc(OCCOCCOCCOCCOCCOCCOCCOCCOCCO)cc1
[1]
  growth: 116%
[2]
  growth: -9.07% (active)
[3]
  growth: 7.48% (active)
[4]
  growth: 19.1%
[5]
  growth: 10.9%
[6]
  growth: 11%
[7]
  growth: 23.3%
[8]
  growth: 13.3%

## CCOC(=O)c1c(NC(=O)c2ccc(Cl)cc2)sc2c(CN(C)C)c(O)ccc12
[1]
  growth: 71.4%
[2]
  growth: 100%
[3]
  growth: 76.7%
[4]
  growth: 28.1%
[5]
  growth: 66.6%
[6]
  growth: 70.7%
[7]
  growth: -71.7% (active)
[8]
  growth: 87.9%

## CCOC(=O)c1nn(-c2ccc(S(N)(=O)=O)cc2)c2nc(C)cc(=O)n12
[1]
  growth: 106%
[2]
  growth: 106%
[3]
  growth: 105%
[4]
  growth: 106%
[5]
  growth: 92.4%
[6]
  growth: 106%
[7]
  growth: 109%
[8]
  growth: 102%

## CC1CCN(S(=O)(=O)c2ccc(S(=O)(=O)N3CCCC(c4nc5c(nnn5Cc5cccc(Cl)c5)c(=O)[nH]4)C3)cc2)CC1 (configuration not stated)
[1]
  growth: 50.3%
[2]
  growth: 67.9%
[3]
  growth: -30.9% (active)
[4]
  growth: 33.4%
[5]
  growth: 23.3%
[6]
  growth: 15.1%
[7]
  growth: 70.8%
[8]
  growth: 39.3%

## Cc1ccc(NC(=O)c2sc3nc(C)c(Br)c(C)c3c2N)cc1
[1]
  growth: 61.9%
[2]
  growth: 79.7%
[3]
  growth: 81.8%
[4]
  growth: 78.3%
[5]
  growth: 59.1%
[6]
  growth: 72.6%
[7]
  growth: 92.1%
[8]
  growth: 74.8%

## CCOC(=O)Cc1cnc(N/N=C(\C)c2cc3ccccc3o2)s1
[1]
  growth: 70.5%
[2]
  growth: 109%
[3]
  growth: 108%
[4]
  growth: 96.9%
[5]
  growth: 81.3%
[6]
  growth: 96.4%
[7]
  growth: 105%
[8]
  growth: 96.3%

## CCCCNCCCCCNc1cc(OC)cc2cccnc12
[1]
  growth: 79.4%
[2]
  growth: 91%
[3]
  growth: 102%
[4]
  growth: 100%
[5]
  growth: 84.6%
[6]
  growth: 85.9%
[7]
  growth: 95.4%
[8]
  growth: 114%

## COC(=O)c1nc(-c2ccc(C)cc2)oc1S(=O)(=O)c1cccc(OC)c1
[1]
  growth: 90%
[2]
  growth: 70.6%
[3]
  growth: 100%
[4]
  growth: 65.5%
[5]
  growth: 95.6%
[6]
  growth: 61.6%
[7]
  growth: 103%
[8]
  growth: 93.5%

## O=CN1N=C(c2cccc(Nc3ccnc4cc(Cl)ccc34)c2)CC1c1ccccc1 (configuration not stated)
[1]
  growth: 45.5%
[2]
  growth: 35.7%
[3]
  growth: -34.4% (active)
[4]
  growth: 34.2%
[5]
  growth: 19.3%
[6]
  growth: 7.26% (active)
[7]
  growth: 12.4%
[8]
  growth: 19.7%

## CN(C)CCNC(=O)c1cc2c3cc(Cl)ccc3[nH]c2c2ncccc12
[1]
  growth: 24%
[2]
  growth: 29.5%
[3]
  growth: -41.3% (active)
[4]
  growth: -2.12% (active)
[5]
  growth: -16.1% (active)
[6]
  growth: -56.6% (active)
[7]
  growth: -45.1% (active)
[8]
  growth: 25.2%

## COc1ccc(\C=N/N=C(N)/C(N)=N\N=C/c2ccc(OC)cc2)cc1
[1]
  growth: 90.3%
[2]
  growth: 116%
[3]
  growth: 107%
[4]
  growth: 103%
[5]
  growth: 104%
[6]
  growth: 113%
[7]
  growth: 110%
[8]
  growth: 110%

## CC(C)=CCC[C@](C)(O)[C@H]1CC[C@]2(C)[C@@H]1CC[C@@H]1[C@@]3(C)C/C(=C/c4ccco4)C(=O)C(C)(C)[C@@H]3CC[C@]12C
[1]
  growth: 97.8%
[2]
  growth: 98.1%
[3]
  growth: 97.4%
[4]
  growth: 99.1%
[5]
  growth: 97.2%
[6]
  growth: 97.4%
[7]
  growth: 105%
[8]
  growth: 106%
